Unmarked numbers belong to inactive results. Active and inactive are the calls of the source. Calls follow the shape of the dose curve; as a rule, active = well fitted cell-killing curve with a large enough effect; inconclusive = small, poorly fitted or top-dose-only effect; inactive = flat fitted curve, though single readings scatter.
Experiment: Cell Viability - LYMP1-003 - Assay at 24 hr (AID 963);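 as to viability change, negative = cytotoxic: plate controls were DMSO only for no effect and tetraoctylammonium bromide positive control for full effect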
Conditions: LYMP1-003 lymphoblastoid cell viability; series mostly up to 92.2 µM; viability change, negative = cytotoxic: at the top concentration
Method in brief: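 Cytotoxicity is scored as a concentration-dependent fall in ATP-linked luciferase signal in human lymphoblastoid LYMP1-003 cells treated 24 hr at 37 C in complete culture medium.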
Potency is read from the fitted curve at half-maximal effect.

Row | Compound | Potency | viability change, negative = cytotoxic
1 | COc1cccc2c1C(=O)c1c(O)c3c(c(O)c1C2=O)C[C@@](O)(C(C)=O)C[C@@H]3O[C@H]1C[C@H](N)[C@H](O)[C@H](C)O1 | 1 µM (active) | –
2 | CC(=O)O[C@]1(C(C)=O)CC[C@H]2[C@@H]3C[C@H](C)C4=CC(=O)CC[C@]4(C)[C@H]3CC[C@@]21C | – | 0.627%
3 | O=C(O)CCCCC(=O)O | – | -4.81%
4 | CC(O)C(=O)O (stereo unspecified) | – | 4.35%
5 | COc1cccc2c1C(=O)c1c(O)c3c(c(O)c1C2=O)C[C@@](O)(C(=O)CO)C[C@@H]3O[C@H]1C[C@H](N)[C@H](O)[C@H](C)O1 | 1.26 µM (active) | –
6 | C[C@]12CC[C@@H]3c4ccc(O)cc4CC[C@H]3[C@@H]1CC[C@@H]2O | – | -18.2%

From PubChem BioAssay (NCATS)
